Results published in PubChem BioAssay (EPA / NIEHS).
Records with an inconclusive call do not appear. Activity calls are given as the source filed them. Rule for the calls: active = hit-call score of the fitted dose curve at least 0.9, where 1 is the maximum; inconclusive = response in the unintended direction; inactive = score below 0.9.

Columns and labels:
[1] = ATG_M_32_XSP1: Attagene TRANS-FACTORIAL Multi-Species (XSP1) HepG2 Assay for M32 Transcription Factor (Internal Marker) (AID 2283799)
Outline: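 Reporter transcripts from the M32 internal-control unit measured by RT-PCR, FAM labelling, HpaI digestion and capillary electrophoresis after 24 h compound exposure of transfected HepG2, 3 nM 6-alpha-fluorotestosterone included; DMSO baseline, positive-direction fit.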

[2] = biological target: Peroxisome proliferator-activated receptor gamma (Homo sapiens) (UniProt P37231); assay: ATG_hPPARg_XSP1: Attagene TRANS-FACTORIAL Multi-Species (XSP1) HepG2 Assay for human Peroxisome Proliferator-activated Receptor gamma (PPARg) (AID 2283800)
Peroxisome proliferator-activated receptor gamma (Homo sapiens), sequence (P37231 whole entry, looked up, the tested form may be a part): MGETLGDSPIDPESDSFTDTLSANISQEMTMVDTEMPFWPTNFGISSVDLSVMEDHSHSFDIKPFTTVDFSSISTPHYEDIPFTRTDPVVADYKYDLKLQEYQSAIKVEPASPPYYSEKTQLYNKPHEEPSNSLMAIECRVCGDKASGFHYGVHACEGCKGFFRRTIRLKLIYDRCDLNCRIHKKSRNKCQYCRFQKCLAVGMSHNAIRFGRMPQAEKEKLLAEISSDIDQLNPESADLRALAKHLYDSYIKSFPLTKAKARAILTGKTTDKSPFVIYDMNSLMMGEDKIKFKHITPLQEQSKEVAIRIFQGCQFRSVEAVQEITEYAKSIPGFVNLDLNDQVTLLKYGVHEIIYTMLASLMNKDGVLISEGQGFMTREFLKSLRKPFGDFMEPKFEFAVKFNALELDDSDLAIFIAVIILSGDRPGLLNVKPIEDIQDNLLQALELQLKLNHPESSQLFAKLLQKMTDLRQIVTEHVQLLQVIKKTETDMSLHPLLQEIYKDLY
Outline: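 Reporter mRNA induction, measured by RT-PCR with capillary electrophoresis 24 h after dosing, scored as gain over DMSO. Transfected HepG2 cells express exogenous NR-Gal4 chimeras driving GAL4-UAS reporters; medium includes 3 nM 6-alpha-fluorotestosterone.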

[3] = tested on: zebrafish Peroxisome Proliferator-activated Receptor gamma (PPARg), gene 557037; assay: ATG_zfPPARg_XSP1: Attagene TRANS-FACTORIAL Multi-Species (XSP1) HepG2 Assay for zebrafish Peroxisome Proliferator-activated Receptor gamma (PPARg) (AID 2283801)
Outline: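 Trans-activation readout of chimeric zebrafish PPARg–GAL4 in transiently transfected human HepG2 cells, 24 h chemical exposure (medium includes 3 nM 6-alpha-fluorotestosterone). Reporter transcripts measured by RT-PCR and capillary electrophoresis, fitted as gain over DMSO.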

[4] = biological target: mouse Peroxisome Proliferator-activated Receptor gamma (PPARg), Pparg (gene 19016) (UniProt P37238); assay: ATG_mPPARg_XSP1: Attagene TRANS-FACTORIAL Multi-Species (XSP1) HepG2 Assay for mouse Peroxisome Proliferator-activated Receptor gamma (PPARg) (AID 2283802)
mouse Peroxisome Proliferator-activated Receptor gamma (PPARg), Pparg (gene 19016), sequence (P37238 whole entry, looked up, the tested form may be a part): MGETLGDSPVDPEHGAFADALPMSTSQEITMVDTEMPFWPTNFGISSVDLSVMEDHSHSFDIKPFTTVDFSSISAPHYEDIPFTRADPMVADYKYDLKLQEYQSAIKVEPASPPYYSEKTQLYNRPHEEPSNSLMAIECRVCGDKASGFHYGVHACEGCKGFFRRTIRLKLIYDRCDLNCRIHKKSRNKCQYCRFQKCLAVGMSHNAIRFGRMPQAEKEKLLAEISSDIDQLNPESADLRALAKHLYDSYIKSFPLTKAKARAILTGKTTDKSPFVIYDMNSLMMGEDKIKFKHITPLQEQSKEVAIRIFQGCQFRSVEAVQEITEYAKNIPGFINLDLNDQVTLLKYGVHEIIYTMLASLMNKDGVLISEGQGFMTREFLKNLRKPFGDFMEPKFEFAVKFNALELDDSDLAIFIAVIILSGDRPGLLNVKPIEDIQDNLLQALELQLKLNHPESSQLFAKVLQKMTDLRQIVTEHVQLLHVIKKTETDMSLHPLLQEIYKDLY
Outline: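 Readout is reporter mRNA induction, measured by RT-PCR with 6-FAM labelling, HpaI digestion and capillary electrophoresis, 24 h post-dose relative to DMSO. Transient multi-reporter transfection of human HepG2 with mouse PPARg–GAL4 fusion; 3 nM 6-alpha-fluorotestosterone included.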

[5] = biological target: frog Thyroid hormone Receptor alpha (TRa), thra-a (gene 397942) (UniProt P15204); assay: ATG_frTRa_XSP1: Attagene TRANS-FACTORIAL Multi-Species (XSP1) HepG2 Assay for frog Thyroid hormone Receptor alpha (TRa) (AID 2283804)
frog Thyroid hormone Receptor alpha (TRa), thra-a (gene 397942), sequence (P15204 whole entry, looked up, the tested form may be a part): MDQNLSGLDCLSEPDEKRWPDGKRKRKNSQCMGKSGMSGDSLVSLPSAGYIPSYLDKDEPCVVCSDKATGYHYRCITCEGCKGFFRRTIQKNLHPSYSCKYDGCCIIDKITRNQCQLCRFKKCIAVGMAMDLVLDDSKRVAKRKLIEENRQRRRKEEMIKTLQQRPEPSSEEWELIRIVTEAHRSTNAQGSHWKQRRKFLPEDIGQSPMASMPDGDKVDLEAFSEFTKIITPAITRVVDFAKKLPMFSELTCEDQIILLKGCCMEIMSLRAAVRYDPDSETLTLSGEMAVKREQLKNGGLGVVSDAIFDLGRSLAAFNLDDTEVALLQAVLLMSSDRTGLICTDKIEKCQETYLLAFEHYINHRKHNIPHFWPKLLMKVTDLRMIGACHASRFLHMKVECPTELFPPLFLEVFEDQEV
Outline: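 Reporter transcript induction, measured by RT-PCR with 6-FAM labelling and capillary electrophoresis, 24 hr after dosing transiently transfected HepG2 cells expressing a frog TRa-GAL4 fusion; medium contained 3 nM 6-alpha-fluorotestosterone; increase over DMSO scored.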

[6] = biological target: human Thyroid hormone Receptor alpha (TRa), THRA (gene 7067) (UniProt P10827); assay: ATG_hTRa_XSP1: Attagene TRANS-FACTORIAL Multi-Species (XSP1) HepG2 Assay for human Thyroid hormone Receptor alpha (TRa) (AID 2283805)
human Thyroid hormone Receptor alpha (TRa), THRA (gene 7067), sequence (P10827 whole entry, looked up, the tested form may be a part): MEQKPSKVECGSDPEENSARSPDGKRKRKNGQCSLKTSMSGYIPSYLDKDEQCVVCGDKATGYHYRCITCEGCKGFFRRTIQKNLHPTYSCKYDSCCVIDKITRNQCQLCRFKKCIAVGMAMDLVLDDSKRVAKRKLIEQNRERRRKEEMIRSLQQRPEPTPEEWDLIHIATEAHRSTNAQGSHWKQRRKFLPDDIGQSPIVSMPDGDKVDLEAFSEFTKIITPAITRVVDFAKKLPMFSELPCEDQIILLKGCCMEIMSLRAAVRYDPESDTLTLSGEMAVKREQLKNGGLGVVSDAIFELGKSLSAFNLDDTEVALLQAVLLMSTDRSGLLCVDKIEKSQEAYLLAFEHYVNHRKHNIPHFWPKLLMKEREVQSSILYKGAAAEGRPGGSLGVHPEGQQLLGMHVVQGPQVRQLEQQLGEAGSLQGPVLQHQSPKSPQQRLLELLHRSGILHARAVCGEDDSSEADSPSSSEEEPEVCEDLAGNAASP
Outline: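 Reporter transcripts from the human TRa-Gal4 TRANS unit quantified by RT-PCR, fluorescent labeling and capillary electrophoresis after 24 hours of chemical exposure in transfected HepG2 cells; medium contains 3 nM 6-alpha-fluorotestosterone. Positive direction fit against DMSO.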

[7] = biological target: zebrafish Thyroid Hormone Receptor alpha (TRa), thraa (gene 30670) (UniProt Q98867); assay: ATG_zfTRa_XSP1: Attagene TRANS-FACTORIAL Multi-Species (XSP1) HepG2 Assay for zebrafish Thyroid Hormone Receptor alpha (TRa) (AID 2283807)
zebrafish Thyroid Hormone Receptor alpha (TRa), thraa (gene 30670), sequence (Q98867 whole entry, looked up, the tested form may be a part): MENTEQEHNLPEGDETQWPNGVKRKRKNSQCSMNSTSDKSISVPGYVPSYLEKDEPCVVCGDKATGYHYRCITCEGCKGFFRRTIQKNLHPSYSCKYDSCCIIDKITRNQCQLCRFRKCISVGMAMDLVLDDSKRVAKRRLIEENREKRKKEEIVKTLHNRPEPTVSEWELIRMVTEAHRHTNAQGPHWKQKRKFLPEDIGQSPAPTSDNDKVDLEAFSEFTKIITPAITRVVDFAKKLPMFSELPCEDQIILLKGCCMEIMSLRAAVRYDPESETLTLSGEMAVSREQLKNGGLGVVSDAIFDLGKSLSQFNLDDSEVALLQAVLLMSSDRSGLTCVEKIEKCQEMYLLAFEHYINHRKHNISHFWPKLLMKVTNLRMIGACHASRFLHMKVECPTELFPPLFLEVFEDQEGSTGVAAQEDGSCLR
Outline: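 Reporter transcripts driven by a chimeric zebrafish TRa–Gal4 protein were measured by RT-PCR with fluorescent labelling and capillary electrophoresis. These came from transiently transfected HepG2 cells after 24 h chemical exposure, with 3 nM 6-alpha-fluorotestosterone added; baseline was DMSO.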

[8] = biological target: human Thyroid hormone Receptor beta (TRb), THRB (gene 7068) (UniProt P10828); assay: ATG_hTRb_XSP1: Attagene TRANS-FACTORIAL Multi-Species (XSP1) HepG2 Assay for human Thyroid hormone Receptor beta (TRb) (AID 2283808)
human Thyroid hormone Receptor beta (TRb), THRB (gene 7068), sequence (P10828 whole entry, looked up, the tested form may be a part): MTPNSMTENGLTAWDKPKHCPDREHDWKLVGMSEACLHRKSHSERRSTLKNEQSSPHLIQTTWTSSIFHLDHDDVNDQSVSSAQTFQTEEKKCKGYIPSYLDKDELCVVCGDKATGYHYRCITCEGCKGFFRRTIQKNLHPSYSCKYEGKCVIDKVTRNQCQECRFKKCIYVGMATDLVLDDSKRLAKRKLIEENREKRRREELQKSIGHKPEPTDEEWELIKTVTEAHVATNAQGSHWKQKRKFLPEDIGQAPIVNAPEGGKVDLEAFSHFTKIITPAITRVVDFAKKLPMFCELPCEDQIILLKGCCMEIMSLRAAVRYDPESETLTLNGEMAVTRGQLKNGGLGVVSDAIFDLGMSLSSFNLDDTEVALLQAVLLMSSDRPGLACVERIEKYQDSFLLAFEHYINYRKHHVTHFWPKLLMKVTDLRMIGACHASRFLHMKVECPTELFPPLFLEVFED
Outline: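 Readout is reporter mRNA induction measured by RT-PCR, fluorescent labelling and capillary electrophoresis, fitted upward relative to DMSO. Transiently transfected human HepG2 cells expressing NR-Gal4 chimeras were dosed for 24 h, medium containing 3 nM 6-alpha-fluorotestosterone.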

[9] = biological target: zebrafish Thyroid Hormone Receptor beta (TRb), thrb (gene 30607) (UniProt Q9PVE4); assay: ATG_zfTRb_XSP1: Attagene TRANS-FACTORIAL Multi-Species (XSP1) HepG2 Assay for zebrafish Thyroid Hormone Receptor beta (TRb) (AID 2283809)
zebrafish Thyroid Hormone Receptor beta (TRb), thrb (gene 30607), sequence (Q9PVE4 whole entry, looked up, the tested form may be a part): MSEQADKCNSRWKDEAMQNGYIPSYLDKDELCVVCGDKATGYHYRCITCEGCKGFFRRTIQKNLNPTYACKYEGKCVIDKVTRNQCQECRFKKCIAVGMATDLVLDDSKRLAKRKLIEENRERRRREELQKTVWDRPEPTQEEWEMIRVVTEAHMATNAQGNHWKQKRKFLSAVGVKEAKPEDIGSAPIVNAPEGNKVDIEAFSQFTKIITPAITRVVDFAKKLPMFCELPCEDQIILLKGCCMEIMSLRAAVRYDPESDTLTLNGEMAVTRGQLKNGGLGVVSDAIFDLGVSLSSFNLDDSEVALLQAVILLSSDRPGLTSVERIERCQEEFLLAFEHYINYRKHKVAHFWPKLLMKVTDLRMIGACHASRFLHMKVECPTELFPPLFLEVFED
Outline: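 HepG2 cells transiently transfected with multiplexed GAL4-UAS reporter units expressing chimeric zebrafish TRb–Gal4. Dosed 24 h with 3 nM 6-alpha-fluorotestosterone present; reporter mRNA measured by RT-PCR, HpaI digestion and capillary electrophoresis; gain of signal versus DMSO.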

[10] = ATG_XTT_Cytotoxicity_XSP1: Cytotoxicity Assessment in the Attagene TRANS-FACTORIAL Multi-Species (XSP1) HepG2 Assay (AID 2283810)
Outline: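 XTT viability readout taken at 24 hours post-dosing in HepG2 liver cells co-treated with 3 nM 6-alpha-fluorotestosterone. Signal loss relative to DMSO controls reflects cytotoxicity.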

[11] = ATG_M_06_XSP2: Attagene TRANS-FACTORIAL Multi-Species (XSP2) HepG2 Assay for M06 Transcription Factor (Internal Marker) (AID 2283811);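 note: internal background marker reporter mRNA measured by RT-PCR and capillary electrophoresis; hits are increases in signal above the DMSO baseline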
Outline: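 Internal-marker reporter transcript, quantified by RT-PCR, 6-FAM labelling, HpaI digestion and capillary electrophoresis, 24 hours after dosing transfected HepG2 cells with 3 nM 6-alpha-fluorotestosterone and 1.5 nM norgestrel present; DMSO baseline.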

[12] = tested on: turtle Estrogen Receptor (ERa), gene 101933533; assay: ATG_trERa_XSP2: Attagene TRANS-FACTORIAL Multi-Species (XSP2) HepG2 Assay for turtle Estrogen Receptor (ERa) (AID 2283812);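 note: actives raise reporter signal above DMSO so AC50 reflects agonist activity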
Outline: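 Readout is reporter mRNA quantified by RT-PCR with capillary electrophoresis after 24 h compound exposure, increase relative to DMSO. Uses transiently transfected human HepG2 liver cells carrying a chimeric turtle ERa-Gal4 receptor driving GAL4-UAS reporters.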

[13] = biological target: zebrafish Estrogen Receptor (ER1), esr1 (gene 259252) (UniProt P57717); assay: ATG_zfER1_XSP2: Attagene TRANS-FACTORIAL Multi-Species (XSP2) HepG2 Assay for zebrafish Estrogen Receptor (ER1) (AID 2283816)
zebrafish Estrogen Receptor (ER1), esr1 (gene 259252), sequence (P57717 whole entry, looked up, the tested form may be a part): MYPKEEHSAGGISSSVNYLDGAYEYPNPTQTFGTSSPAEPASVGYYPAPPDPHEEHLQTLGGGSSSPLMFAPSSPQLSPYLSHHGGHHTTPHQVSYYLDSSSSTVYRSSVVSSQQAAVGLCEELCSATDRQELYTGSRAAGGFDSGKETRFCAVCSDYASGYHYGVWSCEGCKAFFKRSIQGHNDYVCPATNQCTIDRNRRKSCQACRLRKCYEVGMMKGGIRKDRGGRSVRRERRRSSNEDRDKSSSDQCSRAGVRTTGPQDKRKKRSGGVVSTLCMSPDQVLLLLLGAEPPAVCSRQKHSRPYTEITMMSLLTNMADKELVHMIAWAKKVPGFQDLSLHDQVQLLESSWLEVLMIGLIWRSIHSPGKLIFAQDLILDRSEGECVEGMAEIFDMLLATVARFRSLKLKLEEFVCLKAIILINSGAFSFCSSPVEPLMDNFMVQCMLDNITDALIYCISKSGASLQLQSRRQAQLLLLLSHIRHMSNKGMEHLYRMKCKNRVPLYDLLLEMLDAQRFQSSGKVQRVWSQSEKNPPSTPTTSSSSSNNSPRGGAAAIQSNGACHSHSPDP
Outline: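 After 24 h compound exposure, RNA from transfected HepG2 cells was reverse-transcribed and reporter transcripts resolved by capillary electrophoresis. The TRANS format reads exogenous zebrafish ER1-Gal4 chimera activity on GAL4-UAS elements; gain of signal against DMSO.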

[14] = biological target: chicken Estrogen Receptor (ERa), ESR1 (gene 396099) (UniProt P06212); assay: ATG_chERa_XSP2: Attagene TRANS-FACTORIAL Multi-Species (XSP2) HepG2 Assay for chicken Estrogen Receptor (ERa) (AID 2283817);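 note: actives raise reporter signal above DMSO so AC50 reflects ER activation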
chicken Estrogen Receptor (ERa), ESR1 (gene 396099), sequence (P06212 whole entry, looked up, the tested form may be a part): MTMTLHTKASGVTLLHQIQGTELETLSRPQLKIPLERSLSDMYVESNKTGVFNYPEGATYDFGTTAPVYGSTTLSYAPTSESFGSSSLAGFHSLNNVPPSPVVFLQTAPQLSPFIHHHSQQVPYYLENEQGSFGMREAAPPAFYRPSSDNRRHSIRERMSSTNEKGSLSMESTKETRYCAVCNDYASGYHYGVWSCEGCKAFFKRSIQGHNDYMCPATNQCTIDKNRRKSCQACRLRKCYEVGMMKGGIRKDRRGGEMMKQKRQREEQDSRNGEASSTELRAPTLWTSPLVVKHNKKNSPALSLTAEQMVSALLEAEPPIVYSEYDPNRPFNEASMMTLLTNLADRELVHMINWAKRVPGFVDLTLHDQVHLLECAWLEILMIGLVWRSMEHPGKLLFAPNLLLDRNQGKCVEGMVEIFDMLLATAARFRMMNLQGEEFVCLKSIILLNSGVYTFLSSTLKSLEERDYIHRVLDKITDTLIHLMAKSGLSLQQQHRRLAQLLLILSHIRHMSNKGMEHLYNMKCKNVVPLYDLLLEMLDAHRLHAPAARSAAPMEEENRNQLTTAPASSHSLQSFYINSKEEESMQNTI
Outline: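 Reporter mRNA induction read by RT-PCR, fluorescent labelling and capillary electrophoresis after 24 h exposure; positive-direction fit against DMSO baseline. HepG2 cells transfected with multiplexed GAL4-UAS units including chicken ERa chimera; medium contained 3 nM 6-alpha-fluorotestosterone plus 1.5 nM norgestrel.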

[15] = tested on: zebrafish Estrogen Receptor (ER2a), gene 317734; assay: ATG_zfER2a_XSP2: Attagene TRANS-FACTORIAL Multi-Species (XSP2) HepG2 Assay for zebrafish Estrogen Receptor (ER2a) (AID 2283818);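 note: hits raise reporter mRNA so AC50 reflects activation of zebrafish ER2a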
Outline: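 Multiplexed trans-reporter readout: RT-PCR then capillary electrophoresis of reporter transcripts after 24 h compound treatment. Human HepG2 carries transfected zebrafish ER2a-Gal4 chimera; 3 nM 6-alpha-fluorotestosterone plus 1.5 nM norgestrel present. Induction scored against DMSO.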

[16] = tested on: frog Estrogen Receptor (ER), gene 398734; assay: ATG_frER1_XSP2: Attagene TRANS-FACTORIAL Multi-Species (XSP2) HepG2 Assay for frog Estrogen Receptor (ER) (AID 2283821);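 note: hits raise reporter mRNA above DMSO baseline so potency means agonist or activator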
Outline: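 HepG2 cells transiently transfected with multiplexed GAL4-UAS reporter units expressing chimeric NR-Gal4 proteins (TRANS format) were dosed for 24 h. Reporter mRNA was quantified by RT-PCR, FAM primer extension, HpaI digestion and capillary electrophoresis; gain of signal relative to DMSO.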

[17] = ATG_M_19_XSP1: Attagene TRANS-FACTORIAL Multi-Species (XSP1) HepG2 Assay for M19 Transcription Factor (Internal Marker) (AID 2283798)
Outline: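 Readout is reporter mRNA induction quantified via RT-PCR, 6-FAM labeling, HpaI digestion and capillary electrophoresis, fitted in the positive direction versus DMSO baseline. Transfected HepG2 cells exposed 24 h, medium including 3 nM 6-alpha-fluorotestosterone.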

[18] = biological target: Nuclear receptor subfamily 1 group I member 2 (Mus musculus) (UniProt O54915); assay: ATG_mPXR_XSP1: Attagene TRANS-FACTORIAL Multi-Species (XSP1) HepG2 Assay for mouse Pregnane X Receptor (PXR) (AID 2283803)
Nuclear receptor subfamily 1 group I member 2 (Mus musculus), sequence (O54915 whole entry, looked up, the tested form may be a part): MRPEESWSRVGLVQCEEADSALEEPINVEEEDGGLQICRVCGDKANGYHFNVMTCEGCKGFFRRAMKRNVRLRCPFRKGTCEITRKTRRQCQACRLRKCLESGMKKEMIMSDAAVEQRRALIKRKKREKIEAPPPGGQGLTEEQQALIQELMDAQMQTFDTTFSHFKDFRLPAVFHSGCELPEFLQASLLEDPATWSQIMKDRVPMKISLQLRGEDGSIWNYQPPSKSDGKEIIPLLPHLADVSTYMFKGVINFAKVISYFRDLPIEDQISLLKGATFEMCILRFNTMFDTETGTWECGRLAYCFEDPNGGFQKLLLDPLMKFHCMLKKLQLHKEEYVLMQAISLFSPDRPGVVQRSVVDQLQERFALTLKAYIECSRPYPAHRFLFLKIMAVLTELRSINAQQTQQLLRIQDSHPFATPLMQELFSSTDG
Outline: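 Transiently transfected HepG2 cells expressing a receptor-Gal4 chimera drive a GAL4-UAS reporter; 3 nM 6-alpha-fluorotestosterone included. Reporter mRNA read 24 h post-dose by RT-PCR and capillary electrophoresis; gain of signal relative to DMSO.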

[19] = tested on: chicken Androgen Receptor (AR), gene 422165; assay: ATG_chAR_XSP2: Attagene TRANS-FACTORIAL Multi-Species (XSP2) HepG2 Assay for chicken Androgen Receptor (AR) (AID 2283819);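 note: hits raise reporter mRNA above DMSO so potency is for activation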
Outline: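 Readout is reporter mRNA induction via RT-PCR/capillary electrophoresis after 24 h chemical exposure, positive direction relative to DMSO. Transiently transfected HepG2 express chimeric chicken AR–GAL4; AR stimulated by 3 nM 6-alpha-fluorotestosterone and 1.5 nM norgestrel.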

[20] = tested on: turtle Androgen Receptor (AR), gene 101947425; assay: ATG_trAR_XSP2: Attagene TRANS-FACTORIAL Multi-Species (XSP2) HepG2 Assay for turtle Androgen Receptor (AR) (AID 2283815)
Outline: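 Reporter transcripts were quantified via RT-PCR and capillary electrophoresis and fitted upward against DMSO. Transiently transfected human HepG2 cells carrying NR-Gal4 chimeras were exposed 24 h, with 3 nM 6-alpha-fluorotestosterone plus 1.5 nM norgestrel added.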

Measured: AC50

CCCN(CCC)c1c([N+](=O)[O-])cc(S(N)(=O)=O)cc1[N+](=O)[O-]
active: [1] 54.4 µM | [2] 46.9 µM | [4] 24.4 µM | [5] 8.93 µM | [6] 8.28 µM | [8] 9.26 µM | [9] 9.16 µM | [10] 161 µM
not listed: [17] | [18] | [19] | [20]
inactive: all other assays above

CCCCC(CC)COC(=O)c1ccccc1C(=O)OCC(CC)CCCC (stereo not drawn)
active: [2] 8.96 µM | [18] 0.22 µM | [6] 46.3 µM | [8] 100 µM | [9] 100 µM
not listed: [12] | [13] | [14] | [15] | [19] | [20]
inactive: all other assays above

COc1ccc(C(c2ccc(OC)cc2)C(Cl)(Cl)Cl)cc1
active: [18] 2.7 µM | [12] 8.99 µM | [14] 7.74 µM | [16] 8.82 µM
not listed: [1] | [3] | [5] | [13] | [20]
inactive: all other assays above

CCCCNC(=O)OCC#CI
active: [2] 11.1 µM | [4] 11.1 µM | [10] 23.2 µM
inactive: [18] | [5] | [6] | [8] | [11] | [13] | [16]

CO/C=C(/C(=O)OC)c1ccccc1Oc1cc(Oc2ccccc2C#N)ncn1
inactive: [3] | [4] | [5] | [6] | [7] | [8] | [9] | [11] | [12]
active: [18] 0.431 µM

CC(C)(C)c1ccc(CSc2cnn(C(C)(C)C)c(=O)c2Cl)cc1
active: [2] 0.387 µM | [4] 0.585 µM | [18] 0.634 µM | [5] 0.148 µM
not listed: [1] | [6] | [8] | [17]
inactive: all other assays above

CCOP(=S)(OCC)SCn1c(=O)oc2cc(Cl)ccc21
active: [4] 26.7 µM | [18] 0.0865 µM | [9] 49.8 µM
not listed: [1] | [5] | [6] | [7] | [20]
inactive: all other assays above

CON(C)C(=O)Nc1ccc(Cl)c(Cl)c1
active: [2] 100 µM | [4] 100 µM | [18] 13.6 µM
inactive: [5] | [6] | [7] | [9] | [10] | [13] | [14] | [15] | [16]
